Records with an inconclusive call do not appear. Active and inactive are the calls of the source. Calls come from the whole dose curve; as a rule, active = well fitted curve in the direction sought with a large enough effect; inconclusive = small, poorly fitted or top-dose-only effect, or another doubt; inactive = no such curve, though single readings can be large; an effect the other way counts as inactive or inconclusive.
Tests used:
HACAT = assay: qHTS assay to identify novel small-molecules to repurpose for Merkel cell carcinoma treatment (AID 1296009); conditions: MCC and control cell lines, CellTiter-Glo viability, 72 h; at 44.8 µM (top of the series) unless noted; note: nearly all actives have a fitted effect of over 60% in size; note: potency is the fitted concentration of half-maximal effect
Outline: (§1)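 Viability readout: ATP luminescence (CellTiter-Glo) after 72 hr drug exposure at 37 degree celsius. Dose-response format was 8 points for NPC and 11 points for MIPE; data normalized to in-plate controls.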

MCC-13 = assay: as above; conditions: MCC and control cell lines, CellTiter-Glo viability, 72 h; series mostly up to 46 µM
Outline: as §1

MCC-26 = assay: as above; conditions: MCC and control cell lines, CellTiter-Glo viability, 72 h; series mostly up to 46 µM
Outline: as §1

MKL-1 = assay: as above; conditions: MCC and control cell lines, CellTiter-Glo viability, 72 h; series mostly up to 46 µM
Outline: as §1

MKL-2 = assay: as above; conditions: MCC and control cell lines, CellTiter-Glo viability, 72 h; series mostly up to 46 µM
Outline: as §1

UISO = assay: as above; conditions: MCC and control cell lines, CellTiter-Glo viability, 72 h; series mostly up to 46 µM
Outline: as §1

WaGa = assay: as above; conditions: MCC and control cell lines, CellTiter-Glo viability, 72 h; series mostly up to 46 µM
Outline: as §1

C33A = assay: Primary qHTS to identify gynecologic anti-cancer compounds using libraries of approved drugs and bioactive compounds (AID 1345084); conditions: Gynecologic cancer cell panel viability, ATPlite luminescence, 48 h; series mostly up to 57.5 µM; note: nearly all actives have a fitted effect of over 55% in size
Outline: (§2)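 Cytotoxicity screen measuring ATP content by luciferase luminescence. Each compound is applied at five concentrations for 48 h at 37 C with 5% CO2.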

CAOV3 = assay: as above; conditions: Gynecologic cancer cell panel viability, ATPlite luminescence, 48 h; series mostly up to 57.5 µM
Outline: as §2

CASKI = assay: as above; conditions: Gynecologic cancer cell panel viability, ATPlite luminescence, 48 h; series mostly up to 57.5 µM
Outline: as §2

Es-2 = assay: as above; conditions: Gynecologic cancer cell panel viability, ATPlite luminescence, 48 h; series mostly up to 57.5 µM
Outline: as §2

HeLa = assay: as above; conditions: Gynecologic cancer cell panel viability, ATPlite luminescence, 48 h; series mostly up to 57.5 µM
Outline: as §2

Hek293T = assay: as above; conditions: Gynecologic cancer cell panel viability, ATPlite luminescence, 48 h, control line for the selectivity index; series mostly up to 57.5 µM
Outline: as §2

JEG-3 = assay: as above; conditions: Gynecologic cancer cell panel viability, ATPlite luminescence, 48 h; series mostly up to 57.5 µM
Outline: as §2

OV90 = assay: as above; conditions: Gynecologic cancer cell panel viability, ATPlite luminescence, 48 h; series mostly up to 57.5 µM
Outline: as §2

PA-1 = assay: as above; conditions: Gynecologic cancer cell panel viability, ATPlite luminescence, 48 h; series mostly up to 57.5 µM
Outline: as §2

SKOV3 = assay: as above; conditions: Gynecologic cancer cell panel viability, ATPlite luminescence, 48 h; series mostly up to 57.5 µM
Outline: as §2

Tov-21-G = assay: as above; conditions: Gynecologic cancer cell panel viability, ATPlite luminescence, 48 h; series mostly up to 57.5 µM
Outline: as §2

NIH3T3 = assay: qHTS assay to identify novel small-molecules to repurpose for Merkel cell carcinoma treatment (AID 1296009); conditions: MCC and control cell lines, CellTiter-Glo viability, 72 h; at 44.8 µM (top of the series) unless noted; note: nearly all actives have a fitted effect of over 60% in size; note: potency is the fitted concentration of half-maximal effect
Outline: as §1
% is set by controls: 0 for no effect and ±100 for the full control effect.

Cc1cccc(OCC(O)CNC(C)(C)C)c1C (stereo not drawn)
inactive: outcome (HACAT) | Potency (MCC-13) | Potency (MCC-26) | Potency (MKL-1) | Potency (MKL-2) | Potency (UISO) | Potency (WaGa) | Potency (C33A) | Potency (CAOV3) | Potency (CASKI) | Potency (Es-2) | Potency (HeLa) | Potency (Hek293T) | Potency (JEG-3) | Potency (OV90) | Potency (PA-1) | Potency (SKOV3) | Potency (Tov-21-G)

CCCCCCCC(=O)[O-].CCCCCCCC(=O)[O-].[Zn+2]
inactive: outcome (HACAT) | Potency (MCC-13) | Potency (MCC-26) | Potency (MKL-1) | Potency (MKL-2) | Potency (UISO) | Potency (WaGa) | Potency (C33A) | Potency (CAOV3) | Potency (CASKI) | Potency (Es-2) | Potency (HeLa) | Potency (Hek293T) | Potency (JEG-3) | Potency (OV90) | Potency (PA-1) | Potency (SKOV3) | Potency (Tov-21-G)

O=C(O)c1ccc(OCCN2CCCCC2)cc1
inactive: outcome (HACAT) | Potency (MCC-13) | Potency (MCC-26) | Potency (MKL-1) | Potency (MKL-2) | Potency (UISO) | Potency (WaGa) | Potency (C33A) | Potency (CAOV3) | Potency (CASKI) | Potency (Es-2) | Potency (HeLa) | Potency (Hek293T) | Potency (JEG-3) | Potency (OV90) | Potency (PA-1) | Potency (SKOV3) | Potency (Tov-21-G)

CNC(=O)c1c(I)c(NC(C)=O)c(I)c(C(=O)O)c1I
inactive: outcome (HACAT) | Potency (MCC-13) | Potency (MCC-26) | Potency (MKL-1) | Potency (MKL-2) | Potency (UISO) | Potency (WaGa) | Potency (C33A) | Potency (CAOV3) | Potency (CASKI) | Potency (Es-2) | Potency (HeLa) | Potency (Hek293T) | Potency (JEG-3) | Potency (OV90) | Potency (PA-1) | Potency (SKOV3) | Potency (Tov-21-G)

O=C(O)c1[nH]n(-c2ccc(S(=O)(=O)O)cc2)c(=O)c1N=Nc1ccc(S(=O)(=O)O)cc1
inactive: outcome (HACAT) | Potency (MCC-13) | Potency (MCC-26) | Potency (MKL-1) | Potency (MKL-2) | Potency (UISO) | Potency (WaGa) | Potency (C33A) | Potency (CAOV3) | Potency (CASKI) | Potency (Es-2) | Potency (HeLa) | Potency (Hek293T) | Potency (JEG-3) | Potency (OV90) | Potency (PA-1) | Potency (SKOV3) | Potency (Tov-21-G)

CSc1ccc(/C=C2/C(C)=C(CC(=O)O)c3cc(F)ccc32)cc1
inactive: outcome (HACAT) | Potency (MCC-13) | Potency (MCC-26) | Potency (MKL-1) | Potency (MKL-2) | Potency (UISO) | Potency (WaGa) | Potency (C33A) | Potency (CAOV3) | Potency (CASKI) | Potency (Es-2) | Potency (HeLa) | Potency (Hek293T) | Potency (JEG-3) | Potency (OV90) | Potency (PA-1) | Potency (SKOV3) | Potency (Tov-21-G)

Cc1onc(-c2ccccc2)c1C(=O)Cl
inactive: outcome (HACAT) | Potency (MCC-13) | Potency (MCC-26) | Potency (MKL-1) | Potency (MKL-2) | Potency (UISO) | Potency (WaGa) | Potency (C33A) | Potency (CAOV3) | Potency (CASKI) | Potency (Es-2) | Potency (HeLa) | Potency (Hek293T) | Potency (JEG-3) | Potency (OV90) | Potency (PA-1) | Potency (SKOV3) | Potency (Tov-21-G)

COc1cc(C=O)ccc1O
inactive: outcome (HACAT) | Potency (MCC-13) | Potency (MCC-26) | Potency (MKL-1) | Potency (MKL-2) | Potency (UISO) | Potency (WaGa) | Potency (C33A) | Potency (CAOV3) | Potency (CASKI) | Potency (Es-2) | Potency (HeLa) | Potency (Hek293T) | Potency (JEG-3) | Potency (OV90) | Potency (PA-1) | Potency (SKOV3) | Potency (Tov-21-G)

CC(=O)Nc1c(I)c(NC(C)=O)c(I)c(C(=O)O)c1I
inactive: outcome (HACAT) | Potency (MCC-13) | Potency (MCC-26) | Potency (MKL-1) | Potency (MKL-2) | Potency (UISO) | Potency (WaGa) | Potency (C33A) | Potency (CAOV3) | Potency (CASKI) | Potency (Es-2) | Potency (HeLa) | Potency (Hek293T) | Potency (JEG-3) | Potency (OV90) | Potency (PA-1) | Potency (SKOV3) | Potency (Tov-21-G)

CC(=O)[C@H]1CC[C@H]2[C@@H]3C=CC4=CC(=O)CC[C@@]4(C)[C@@H]3CC[C@]12C
inactive: outcome (HACAT) | Potency (MCC-13) | Potency (MCC-26) | Potency (MKL-1) | Potency (MKL-2) | Potency (UISO) | Potency (WaGa) | Potency (C33A) | Potency (CAOV3) | Potency (CASKI) | Potency (Es-2) | Potency (HeLa) | Potency (Hek293T) | Potency (JEG-3) | Potency (OV90) | Potency (PA-1) | Potency (SKOV3) | Potency (Tov-21-G)

Oc1ccccc1
inactive: outcome (HACAT) | Potency (MCC-13) | Potency (MCC-26) | Potency (MKL-1) | Potency (MKL-2) | Potency (UISO) | Potency (WaGa) | Potency (C33A) | Potency (CAOV3) | Potency (CASKI) | Potency (Es-2) | Potency (HeLa) | Potency (Hek293T) | Potency (JEG-3) | Potency (OV90) | Potency (PA-1) | Potency (SKOV3) | Potency (Tov-21-G)

CC(=O)N1CCN(c2ccc(O)cc2)CC1
inactive: outcome (HACAT) | Potency (MCC-13) | Potency (MCC-26) | outcome (NIH3T3) | Potency (C33A) | Potency (CAOV3) | Potency (CASKI) | Potency (Es-2) | Potency (HeLa) | Potency (Hek293T) | Potency (JEG-3) | Potency (OV90) | Potency (PA-1) | Potency (SKOV3) | Potency (Tov-21-G)
active: Potency (MKL-1) 8.41 µM | Potency (MKL-2) 7.5 µM | Potency (WaGa) 23.7 µM

C/C=C(/C(=C/C)c1ccc(OC(C)=O)cc1)c1ccc(OC(C)=O)cc1
inactive: outcome (HACAT) | Potency (MCC-13) | Potency (MCC-26) | Potency (MKL-1) | Potency (MKL-2) | Potency (UISO) | Potency (WaGa) | Potency (C33A) | Potency (CAOV3) | Potency (CASKI) | Potency (Es-2) | Potency (HeLa) | Potency (Hek293T) | Potency (JEG-3) | Potency (OV90) | Potency (PA-1) | Potency (SKOV3) | Potency (Tov-21-G)

NCC[C@H](O)C(=O)N[C@@H]1C[C@H](N)[C@@H](O[C@H]2O[C@H](CN)[C@@H](O)[C@H](O)[C@@H]2O)[C@H](O)[C@@H]1O[C@H]1O[C@H](CO)[C@@H](O)[C@H](N)[C@@H]1O
inactive: outcome (HACAT) inactive [at 0.588 µM] | activity change, negative = cytotoxicity (MCC-13) 1.29% [at 0.597 µM] | activity change, negative = cytotoxicity (MCC-26) 13.8% [at 0.597 µM] | activity change, negative = cytotoxicity (MKL-1) 9.09% [at 0.597 µM] | activity change, negative = cytotoxicity (MKL-2) 22.5% [at 0.597 µM] | activity change, negative = cytotoxicity (UISO) 23.5% [at 0.597 µM] | activity change, negative = cytotoxicity (WaGa) 23.2% [at 0.597 µM] | activity change, negative = cytotoxicity (C33A) 13.2% [at 0.462 µM] | activity change, negative = cytotoxicity (CAOV3) 10.2% [at 0.462 µM] | activity change, negative = cytotoxicity (CASKI) 11.8% [at 0.462 µM] | activity change, negative = cytotoxicity (Es-2) -2.07% [at 0.462 µM] | activity change, negative = cytotoxicity (HeLa) 16.7% [at 0.462 µM] | activity change, negative = cytotoxicity (Hek293T) 1.79% [at 0.462 µM] | activity change, negative = cytotoxicity (JEG-3) 1.19% [at 0.462 µM] | activity change, negative = cytotoxicity (OV90) -0.567% [at 0.462 µM] | activity change, negative = cytotoxicity (PA-1) 20.2% [at 0.462 µM] | activity change, negative = cytotoxicity (SKOV3) 13.9% [at 0.462 µM] | activity change, negative = cytotoxicity (Tov-21-G) 7.33% [at 0.462 µM]

CCCC(CCC)(C(=O)OCC)C(=O)OCC
inactive: outcome (HACAT) | Potency (MCC-13) | Potency (MCC-26) | Potency (MKL-1) | Potency (MKL-2) | Potency (UISO) | Potency (WaGa) | Potency (C33A) | Potency (CAOV3) | Potency (CASKI) | Potency (Es-2) | Potency (HeLa) | Potency (Hek293T) | Potency (JEG-3) | Potency (OV90) | Potency (PA-1) | Potency (SKOV3) | Potency (Tov-21-G)

CN1CC(=O)N2[C@H](c3ccc4c(c3)OCO4)c3[nH]c4ccccc4c3C[C@@H]2C1=O
inactive: outcome (HACAT) | Potency (MCC-13) | Potency (MCC-26) | Potency (MKL-1) | Potency (MKL-2) | Potency (UISO) | Potency (WaGa) | Potency (C33A) | Potency (CAOV3) | Potency (CASKI) | Potency (Es-2) | Potency (HeLa) | Potency (Hek293T) | Potency (JEG-3) | Potency (OV90) | Potency (PA-1) | Potency (SKOV3) | Potency (Tov-21-G)

Source: PubChem BioAssay (NCATS)
